Assay results published in PubChem BioAssay (EPA / NIEHS).
Where “and” joins values, the source holds several entries; their conditions need not be identical. Equal values may be shown once. Inconclusive results are not listed. The source holds several records for some structures; these can differ, active in one and inactive in another. Calls of active or inactive are those of the source. How the source made its calls, unless noted: active means hit-call score of the fitted dose curve at least 0.9, where 1 is the maximum; inactive means score below 0.9.

Experiments:
[1] = molecular target: human RAR-related Orphan Receptor beta (RORb), RORB (gene 6096) (UniProt Q92753); assay: ATG_RORb_TRANS: Attagene TRANS-FACTORIAL HepG2 Assay for human RAR-related Orphan Receptor beta (RORb) (AID 2283010; active means hit-call score of the fitted dose curve at least 0.9, where 1 is the maximum)
Method in brief: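 Multiplexed transcription-factor reporter assay: HepG2 cells transiently carrying NR-Gal4/GAL4-UAS constructs, 24 h treatment, mRNA quantified by RT-PCR plus capillary electrophoresis fluorescence; activity scored as induction over DMSO.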

[2] = molecular target: human RAR-related Orphan Receptor gamma (RORg), RORC (gene 6097) (UniProt P51449); assay: ATG_RORg_TRANS: Attagene TRANS-FACTORIAL HepG2 Assay for human RAR-related Orphan Receptor gamma (RORg) (AID 2283011; active means hit-call score of the fitted dose curve at least 0.9, where 1 is the maximum)
Method in brief: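 Transient MRTU transfection of HepG2 (TRANS format, exogenous NR-Gal4 chimera). 24 h dosing. Total RNA → oligo(dT) RT → PCR → 6-FAM labelling → HpaI cut → CE. Gain vs DMSO.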

[3] = molecular target: Retinoic acid receptor RXR-alpha (Homo sapiens) (UniProt P19793); assay: ATG_RXRa_TRANS: Attagene TRANS-FACTORIAL HepG2 Assay for human Retinoid X Receptor alpha (RXRa) (AID 2283012; active means hit-call score of the fitted dose curve at least 0.9, where 1 is the maximum)
Method in brief: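 Chimeric NR-GAL4 trans-activation in HepG2, 24 h treatment; reporter transcripts quantified by fluorescence on capillary electrophoresis, analysed for upward change from DMSO.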

[4] = molecular target: human Thyroid Receptor alpha (THRa1), THRA (gene 7067) (UniProt P10827); assay: ATG_THRa1_TRANS: Attagene TRANS-FACTORIAL HepG2 Assay for human Thyroid Receptor alpha (THRa1) (AID 2283014; active means hit-call score of the fitted dose curve at least 0.9, where 1 is the maximum)
Method in brief: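 Transient HepG2 transfection, NR-Gal4 chimera driving GAL4-UAS reporters; 24 h compound exposure; total RNA, oligo(dT) RT, PCR, fluorescent primer extension, capillary electrophoresis. Upward direction vs DMSO control.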

[5] = read-out: E-selectin (Homo sapiens) (UniProt P16581); assay: BSK_3C_Eselectin: BioMAP Diversity Plus: 3C Assay for Eselectin Biomarker Activity (AID 2283015); details: primary human endothelial cells (HUVEC); actives raise or lower the signal
Method in brief: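 HUVEC, 3C stimulation; compound exposure 24 h; E-selectin by ELISA; gain- or loss-of-signal fitted bidirectionally vs DMSO baseline.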

[6] = read-out: Interleukin-1 alpha (IL1a), IL1A (gene 3552); assay: BSK_BE3C_IL1a: BioMAP Diversity Plus: BE3C Assay for Interleukin-1 alpha (IL1a) Biomarker Activity (AID 2283016); details: primary human bronchial epithelial cells; actives raise or lower the signal
Method in brief: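 Measured in human lung primary bronchial epithelial cells: IL-1a by ELISA at 24 h after dosing, with bidirectional fitting against DMSO.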

[7] = read-out: Monocyte Chemoattractant Protein-1 (MCP1), CCL2 (gene 6347); assay: BSK_4H_MCP1: BioMAP Diversity Plus: 4H Assay for Monocyte Chemoattractant Protein-1 (MCP1) Biomarker Activity (AID 2283018); details: primary human endothelial cells (HUVEC); actives raise or lower the signal
Method in brief: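 Primary human umbilical vein endothelium is exposed to chemical for 24 h before MCP-1 is assayed by ELISA. Concentration-response fitted bidirectionally relative to DMSO.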

[8] = read-out: Human Leukocyte Antigen - DR isotype (HLADR), HLA-DRA (gene 3122); assay: BSK_3C_HLADR: BioMAP Diversity Plus: 3C Assay for Human Leukocyte Antigen - DR isotype (HLADR) Biomarker Activity (AID 2283019); details: primary human endothelial cells (HUVEC); actives raise or lower the signal
Method in brief: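 HUVEC, 3C stimulation, 24 h post-dose; HLA-DR by ELISA; bidirectional curve fit vs DMSO baseline; gain or loss of signal scored.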

[9] = read-out: Interleukin-8 (IL8), CXCL8 (gene 3576); assay: BSK_3C_IL8: BioMAP Diversity Plus: 3C Assay for Interleukin-8 (IL8) Biomarker Activity (AID 2283020); details: primary human endothelial cells (HUVEC); actives raise or lower the signal
Method in brief: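 Using DMSO-treated wells as the baseline, bidirectional curve fitting was applied to ELISA-measured IL-8 from human umbilical vein endothelial cultures sampled 24 h after compound addition.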

[10] = read-out: Monokine induced gamma interferon (MIG), CXCL9 (gene 4283); assay: BSK_3C_MIG: BioMAP Diversity Plus: 3C Assay for Monokine induced gamma interferon (MIG) Biomarker Activity (AID 2283021); details: primary human endothelial cells (HUVEC); actives raise or lower the signal;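 on AC50: MIG protein level measured by immunoassay in the treated endothelial cultures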
Method in brief: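 ELISA-measured MIG in dosed HUVEC 3C cultures at 24 h, analysed by bidirectional fitting with DMSO defining baseline activity.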

[11] = molecular target: human Vitamin D Receptor (VDR), VDR (gene 7421) (UniProt P11473); assay: ATG_VDR_TRANS: Attagene TRANS-FACTORIAL HepG2 Assay for human Vitamin D Receptor (VDR) (AID 2283022; active means hit-call score of the fitted dose curve at least 0.9, where 1 is the maximum)
Method in brief: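 RT-PCR/capillary electrophoresis read-out of reporter mRNA induction in transiently transfected HepG2; 24 h dosing; chimeric NR-Gal4 (TRANS format); gain-of-signal fit against DMSO baseline.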

[12] = BSK_3C_SRB: Viability Assessment in the BioMAP Diversity Plus: 3C Assay (AID 2283023); details: primary human endothelial cells (HUVEC);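 further: cells read 24 h after compound dosing; fitted both ways against DMSO so a hit may be signal rise or drop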
Method in brief: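 HUVEC, 24 h post-dose; 10% TCA fix, 0.1% SRB stain, A560 nm. Bidirectional curve fit vs DMSO negative control.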

[13] = read-out: Matrix Metallopeptidase 1 (MMP1), MMP1 (gene 4312); assay: BSK_BE3C_MMP1: BioMAP Diversity Plus: BE3C Assay for Matrix Metallopeptidase 1 (MMP1) Biomarker Activity (AID 2283024); details: primary human bronchial epithelial cells; actives raise or lower the signal
Method in brief: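 In this multiplexed primary-cell system, human bronchial epithelium received chemicals for 24 h before an ELISA for MMP1. Values reflect bidirectional fits normalised to the DMSO baseline.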

[14] = BSK_3C_Vis: BioMAP Diversity Plus: 3C Assay for Morphology Visualization (AID 2283025); details: primary human endothelial cells (HUVEC);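 further: fitted both ways so gain or loss versus DMSO counts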;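 on AC50: light microscopy image of cell morphology used as background control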
Method in brief: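 Light-microscopy morphology readout, 24 h exposure, human primary umbilical vein endothelium; analysed relative to DMSO with bidirectional fitting.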

[15] = read-out: Pselectin, SELP (gene 6403); assay: BSK_4H_Pselectin: BioMAP Diversity Plus: 4H Assay for Pselectin Biomarker Activity (AID 2283026); details: primary human endothelial cells (HUVEC); actives raise or lower the signal
Method in brief: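 Bidirectional fits against DMSO gave the endpoint. Cells: primary human umbilical vein endothelium, chemical-treated for 24 h before ELISA detection of P-selectin.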

[16] = BSK_4H_SRB: Viability Assessment in the BioMAP Diversity Plus: 4H Assay (AID 2283027); details: primary human endothelial cells (HUVEC);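 further: cells exposed to compound for 24 h before staining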;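 on AC50: curves fitted both ways versus DMSO so AC50 may be loss or gain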
Method in brief: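 Cytotoxicity readout: sulforhodamine B (0.1%) staining of total protein after 10% TCA fixation, measured at 560 nm in human umbilical vein endothelium at 24 h. DMSO set the baseline; fitting was bidirectional.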

[17] = BSK_BE3C_SRB: Viability Assessment in the BioMAP Diversity Plus: BE3C Assay (AID 2283028); details: primary human bronchial epithelial cells;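 on AC50: fitted both ways so AC50 may mark signal gain or loss versus DMSO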
Method in brief: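 Primary human bronchial epithelium; chemical dosing, 24 h; 10% TCA fix, 0.1% SRB stain, A560; bidirectional fit vs DMSO baseline.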

[18] = read-out: Thrombomodulin, THBD (gene 7056); assay: BSK_3C_Thrombomodulin: BioMAP Diversity Plus: 3C Assay for Thrombomodulin Biomarker Activity (AID 2283029); details: primary human endothelial cells (HUVEC); actives raise or lower the signal
Method in brief: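 In a multiplexed primary-cell system, human umbilical vein endothelium received chemical and was assayed 24 h later for thrombomodulin by ELISA. Parallel cultures were SRB-stained (0.1% SRB after 10% TCA fixation, read at 560 nm) to flag cytotoxicity.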

[19] = read-out: Monocyte Chemoattractant Protein-1 (MCP1), CCL2 (gene 6347); assay: BSK_3C_MCP1: BioMAP Diversity Plus: 3C Assay for Monocyte Chemoattractant Protein-1 (MCP1) Biomarker Activity (AID 2283017); details: primary human endothelial cells (HUVEC); actives raise or lower the signal
Method in brief: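 HUVEC, 3C system; 24 h chemical exposure; MCP-1 by ELISA; bidirectional curve fit vs DMSO baseline.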

Measured: AC50

Sequence of Retinoic acid receptor RXR-alpha (Homo sapiens) (P19793 whole entry, looked up, the tested form may be a part): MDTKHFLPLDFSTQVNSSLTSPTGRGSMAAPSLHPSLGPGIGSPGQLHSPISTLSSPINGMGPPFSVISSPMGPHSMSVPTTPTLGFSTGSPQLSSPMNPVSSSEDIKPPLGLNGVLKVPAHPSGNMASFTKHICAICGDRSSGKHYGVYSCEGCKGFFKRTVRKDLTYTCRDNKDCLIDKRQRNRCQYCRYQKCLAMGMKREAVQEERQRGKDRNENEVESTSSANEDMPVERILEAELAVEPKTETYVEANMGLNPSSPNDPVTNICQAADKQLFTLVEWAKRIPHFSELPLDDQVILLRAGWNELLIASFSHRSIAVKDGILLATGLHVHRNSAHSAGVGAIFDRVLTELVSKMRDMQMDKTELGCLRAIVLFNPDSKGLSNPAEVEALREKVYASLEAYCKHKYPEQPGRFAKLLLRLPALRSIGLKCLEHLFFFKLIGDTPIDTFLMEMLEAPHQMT
Sequence of human RAR-related Orphan Receptor gamma (RORg), RORC (gene 6097) (P51449 whole entry, looked up, the tested form may be a part): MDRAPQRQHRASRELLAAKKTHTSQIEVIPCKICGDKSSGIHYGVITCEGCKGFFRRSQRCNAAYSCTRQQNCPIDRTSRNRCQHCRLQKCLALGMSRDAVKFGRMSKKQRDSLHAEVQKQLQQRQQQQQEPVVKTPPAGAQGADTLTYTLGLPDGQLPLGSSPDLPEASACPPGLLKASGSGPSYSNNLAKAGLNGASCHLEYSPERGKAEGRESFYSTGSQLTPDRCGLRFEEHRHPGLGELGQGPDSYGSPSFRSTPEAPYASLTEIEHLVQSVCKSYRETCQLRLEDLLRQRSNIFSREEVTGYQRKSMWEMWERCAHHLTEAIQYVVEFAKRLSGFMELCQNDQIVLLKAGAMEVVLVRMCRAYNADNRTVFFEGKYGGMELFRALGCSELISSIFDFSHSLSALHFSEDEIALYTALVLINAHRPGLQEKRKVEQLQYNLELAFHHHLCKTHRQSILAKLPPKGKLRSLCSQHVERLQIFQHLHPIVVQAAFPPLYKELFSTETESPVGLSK
Sequence of E-selectin (Homo sapiens) (P16581 whole entry, looked up): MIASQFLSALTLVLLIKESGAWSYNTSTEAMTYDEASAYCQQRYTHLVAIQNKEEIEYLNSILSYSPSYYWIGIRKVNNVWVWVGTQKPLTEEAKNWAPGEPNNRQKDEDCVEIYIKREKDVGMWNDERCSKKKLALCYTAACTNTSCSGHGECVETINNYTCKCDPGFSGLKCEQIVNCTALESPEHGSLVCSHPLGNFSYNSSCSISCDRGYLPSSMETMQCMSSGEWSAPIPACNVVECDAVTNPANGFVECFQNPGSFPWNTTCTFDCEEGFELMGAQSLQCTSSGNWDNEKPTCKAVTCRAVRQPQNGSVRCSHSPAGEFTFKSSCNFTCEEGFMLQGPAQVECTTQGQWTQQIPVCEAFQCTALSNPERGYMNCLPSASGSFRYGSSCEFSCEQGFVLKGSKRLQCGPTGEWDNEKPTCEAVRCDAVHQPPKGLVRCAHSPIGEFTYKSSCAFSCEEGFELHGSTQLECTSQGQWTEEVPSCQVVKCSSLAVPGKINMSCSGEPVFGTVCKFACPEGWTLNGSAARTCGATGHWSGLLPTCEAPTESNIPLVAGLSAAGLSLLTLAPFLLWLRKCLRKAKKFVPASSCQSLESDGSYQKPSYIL
Sequence of human Vitamin D Receptor (VDR), VDR (gene 7421) (P11473 whole entry, looked up, the tested form may be a part): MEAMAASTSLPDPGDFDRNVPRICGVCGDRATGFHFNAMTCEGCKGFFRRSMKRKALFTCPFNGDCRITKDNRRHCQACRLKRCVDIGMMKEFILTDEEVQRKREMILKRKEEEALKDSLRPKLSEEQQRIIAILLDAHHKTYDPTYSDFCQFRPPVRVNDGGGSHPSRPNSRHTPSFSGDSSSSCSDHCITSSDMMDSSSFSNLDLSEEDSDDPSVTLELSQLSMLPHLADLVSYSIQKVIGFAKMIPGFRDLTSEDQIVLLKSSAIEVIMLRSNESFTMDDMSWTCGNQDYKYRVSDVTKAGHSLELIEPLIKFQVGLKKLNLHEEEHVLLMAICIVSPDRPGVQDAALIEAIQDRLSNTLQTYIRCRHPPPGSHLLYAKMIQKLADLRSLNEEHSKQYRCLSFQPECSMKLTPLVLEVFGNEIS
Sequence of human Thyroid Receptor alpha (THRa1), THRA (gene 7067) (P10827 whole entry, looked up, the tested form may be a part): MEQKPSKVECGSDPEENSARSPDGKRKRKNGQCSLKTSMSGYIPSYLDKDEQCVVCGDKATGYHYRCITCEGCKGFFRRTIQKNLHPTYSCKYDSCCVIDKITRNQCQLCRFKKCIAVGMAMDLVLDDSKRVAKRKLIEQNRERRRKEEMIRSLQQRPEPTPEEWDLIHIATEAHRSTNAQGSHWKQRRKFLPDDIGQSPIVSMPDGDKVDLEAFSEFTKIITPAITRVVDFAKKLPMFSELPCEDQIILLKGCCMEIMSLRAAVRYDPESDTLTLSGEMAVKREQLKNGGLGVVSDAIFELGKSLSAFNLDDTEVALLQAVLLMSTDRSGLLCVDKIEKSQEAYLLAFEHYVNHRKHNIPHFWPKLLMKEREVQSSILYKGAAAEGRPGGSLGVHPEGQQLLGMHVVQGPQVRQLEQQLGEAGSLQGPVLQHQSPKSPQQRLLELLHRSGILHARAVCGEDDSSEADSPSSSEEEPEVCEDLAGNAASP
Sequence of human RAR-related Orphan Receptor beta (RORb), RORB (gene 6096) (Q92753 whole entry, looked up, the tested form may be a part): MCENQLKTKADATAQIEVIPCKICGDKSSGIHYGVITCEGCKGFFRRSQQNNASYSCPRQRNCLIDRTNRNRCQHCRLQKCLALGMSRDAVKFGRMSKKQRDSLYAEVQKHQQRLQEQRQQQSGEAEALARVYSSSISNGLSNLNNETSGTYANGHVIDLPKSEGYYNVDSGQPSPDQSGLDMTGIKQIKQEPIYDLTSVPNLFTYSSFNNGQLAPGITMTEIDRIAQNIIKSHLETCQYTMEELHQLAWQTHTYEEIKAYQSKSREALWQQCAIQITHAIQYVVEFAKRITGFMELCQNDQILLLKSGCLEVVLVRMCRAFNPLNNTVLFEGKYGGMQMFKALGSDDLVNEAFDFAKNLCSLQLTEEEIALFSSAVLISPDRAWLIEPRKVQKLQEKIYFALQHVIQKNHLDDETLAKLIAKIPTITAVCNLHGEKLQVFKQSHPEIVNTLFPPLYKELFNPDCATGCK

CCC(C)(C)C(=O)OC1=C(c2ccc(Cl)cc2Cl)C(=O)OC12CCCCC2
active: [5] 19.9 µM | [6] 31 µM | [7] 15.1 µM | [8] 11 µM | [9] 30.9 µM | [10] 35.2 µM | [12] 26.1 µM | [13] 36.6 µM | [14] 29.4 µM | [15] 36.5 µM | [16] 34.3 µM | [17] 31.3 µM
inactive: [1] | [2] | [3] | [4] | [11] | [18]

O=C(O)C(F)(F)C(F)(F)C(F)(F)C(F)(F)C(F)(F)C(F)(F)C(F)(F)F
active: [9] 30 µM and 16 µM and 22.5 µM | [12] 46.1 µM
inactive: [1] | [2] | [3] | [5] | [6] | [7] | [8] | [9] | [10] | [11] | [12] | [14] | [15] | [16] | [17] | [18]

N#Cc1c(Cl)c(Cl)c(Cl)c(C#N)c1Cl
active: [5] 1.46 µM | [6] 2.48 µM | [7] 1.48 µM | [8] 0.166 µM | [9] 1.67 µM | [10] 2.06 µM | [12] 2.14 µM | [13] 4.1 µM | [14] 0.468 µM | [15] 0.911 µM | [16] 1.96 µM | [17] 1.72 µM | [18] 0.148 µM
inactive: [1] | [2] | [3] | [4] | [11]

CCS(=O)(=O)c1cccnc1S(=O)(=O)NC(=O)Nc1nc(OC)cc(OC)n1
not listed: [13]
inactive: all other assays above

O=C(O)COc1ccc(Cl)cc1Cl
not listed: [2] | [3] | [4] | [13] | [19]
inactive: all other assays above

CCC(C)(NC(=O)c1cc(Cl)c(C)c(Cl)c1)C(=O)CCl (configuration not stated)
active: [5] 8.28 µM | [6] 33.8 µM | [7] 13.8 µM | [8] 3.57 µM | [10] 14.1 µM | [12] 12.2 µM | [14] 7.99 µM | [15] 12 µM | [16] 27.3 µM | [17] 16.5 µM
inactive: [1] | [2] | [3] | [4] | [9] | [18]
